The panel holds about 79,000 compounds, 15% with a hit somewhere; the sample as a whole holds those more often. A number with no mark means an inactive call. Activity calls are given as the source filed them. Rule as the data show it: active = growth inhibition above about 70%; inactive = the rest.

A short description of the first assay: NCI Yeast Anticancer Drug Screen. Data for the mec2-1 strain (AID 157). Particulars: S. cerevisiae mec2-1 strain, at 1.2 µM, stronger effect = higher value. The gist of the method: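 mec2-1 yeast strain, carrying an alteration in DNA damage repair or cell cycle control, was exposed to compounds; growth inhibition was measured relative to vehicle-treated controls.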
In the case of `O=C(Nc1ccc(Cl)cc1)Nc1nnc2nc(C(C(=O)c3cccc([N+](=O)[O-])c3Cl)c3nc4nnc(NC(=O)Nc5ccc(Cl)cc5)n4[nH]c3=O)c(=O)[nH]n12`, the growth inhibition is -4%. On the same count and under the same terms, to `O=C(O)C1CC(c2ccccc2)=NN1c1ccccc1` (stereo unspecified) belongs -45%; to `CCCCc1ccc(-n2c(C)c(COC(=O)NC)c(COC(=O)NC)c2C)cc1`, -28%; to `CCC(=O)c1cc(C(=O)C(=S)SC)cc(C(=O)C(=S)SC)c1`, -9%. For the molecule `CCn1c(O)c(C=Nc2ccccc2)s/c1=N/Nc1nc(-c2ccccc2)cs1`, the growth inhibition was -6%. Same read-out and setting: next, `Cc1ccccc1N=C(NO)c1ccccc1`: 1%; `Cc1nc2ccccc2nc1NNc1ccccc1`: -2%.

Still in this assay, the particulars now being: S. cerevisiae mec2-1 strain, at 3.7 µM, stronger effect = higher value.
Turning to `O=[N+]([O-])c1cc[n+]([O-])cc1`, the growth inhibition is -2%.

With `CC1(C)CC(=O)C(/C=N/c2nc(-c3ccccc3)cs2)=C(O)C1`, the growth inhibition is 2%.

As to `Nc1nc(N)c2nc(CNc3ccc(C(=O)NC(CCC(=O)O)C(=O)O)cc3F)cnc2n1` (stereo unspecified), the growth inhibition is 26%. The same measure, in the same setting: to `COC(=O)CC1(O)C(/C=C/c2ccccc2)C(C(=O)OC)C(=O)C(C(=O)OC)C1C(=O)OC` (stereo unspecified) belongs -1%; to `CC(C)(C)c1ccc(NS(=O)(=O)c2ccc(N)cc2)cc1`, 4%. On the same count and under the same terms, next, `CCN(CC)CCNc1ccc([N+](=O)[O-])c2nc3ccccc3c(N)c12`: -23%. Still for that read-out and setting: to `CCCCN(CCCC)C(=O)/C=C/c1ccccc1` belongs -5%.

For `O=c1[nH]c(-c2ccccc2)nc2c1sc1nc3ccccc3n12`, the growth inhibition was -23%. The same measure, in the same setting: to `O=[N+]([O-])c1ccc2c(c1)/C(=N/N=C1c3ccccc3Cc3ccccc31)c1cc([N+](=O)[O-])cc([N+](=O)[O-])c1-2` belongs 78% (active). The same measure, in the same setting: to `CC(C)C(C)/C=C\C(C)C1CCC2C3=CC=C4CC(O)CCC4(C)C3CCC21C` (stereo unspecified) belongs 0%. As for `O=C1Nc2ccc(Br)cc2C1=Nc1ccc2c(c1)OCO2`, the growth inhibition was -27%.

As to `CCCCOCn1c(=O)[nH]c(=O)c2cc(Br)ccc21`, the growth inhibition is 6%. Still for that read-out and setting: to `Cc1ccc(S/C(=C\C(=O)O)c2ccccc2)cc1` belongs -3%.

Regarding `O=[N+]([O-])/C=C/c1cc(Cl)c(/C=C/[N+](=O)[O-])cc1Cl`, the growth inhibition was 59%. On to `Cc1cc(S(=O)(=O)Nc2nnc3cnc4ccccc4n23)c(S)cc1Cl`, for which the growth inhibition was 0%. The same measure, in the same setting: next, `O=C(/C=C/c1cc(Cl)cc(Cl)c1O)c1cccc(O)c1`: 0%; `NC1CCCCC1N.Nc1c(N=Nc2ccc(-c3ccc(N=Nc4cc(S(=O)(=O)[O-])c5ccccc5c4N)cc3)cc2)cc(S(=O)(=O)[O-])c2ccccc12.[OH3+].[OH3+].[Pt+4]`: 9%; `COC(=O)CCC(NC(=S)N/N=C(\C)c1ccccn1)C(=O)OC` (stereo unspecified): -7%. Same read-out and setting: next, `NC(=O)C(=O)NNc1ccccc1`: 6%; `COc1cc(C2SCC(=O)N2c2ccc(-c3ccc(-n4c(-c5ccccc5)nc5ccccc5c4=O)cc3)cc2)ccc1O` (stereo unspecified): -1%; `COc1ccc(/C=C/c2sc3ccccc3[n+]2CCCCI)cc1OC`: -6%. As to `Cc1c(C(C)C)cc(OCCO)cc1C(C)C`, the growth inhibition is -7%.

Regarding `Cc1cc(NCCCCCCCCNc2cc(C)nc3cc(N)ccc23)c2ccc(N)cc2n1`, the growth inhibition was -55%. On the same count and under the same terms, next, `C=C(Cl)COC(=O)Nc1cccc(Cl)c1`: -10%; `CC(=O)OC1CC2C(C)(C)C(=O)C=C[C@]2(C)C2CCC3(C)C(=CCC3[C@H](CO)C[C@H](O)C(=O)C(C)(C)O)[C@]12C` (stereo partly specified): -56%. On the same count and under the same terms, to `COc1ccc(/C=C/C(=O)c2ccccc2)cc1OC` belongs -12%. On to `COc1c(O)c(C=O)c(Br)c(C=O)c1O`, for which the growth inhibition is 6%. Same read-out and setting: to `O=[N+]([O-])c1cc(Cl)cnc1Br` belongs 43%. Same read-out and setting: to `Cc1ccc2c(c1)C1(SC(C)C(=O)N1c1ccc(Cl)cc1)C(=O)N2` (stereo unspecified) belongs 5%; to `COc1cc(CSc2ccc(O)cc2)cc(O)c1O`, -1%; to `Cc1ccc2c3ccc4c(c3n(C)c2c1)C(=O)C=CC4=O`, -11%.

As for `O=C(Nc1ccc(Cl)cc1)Nc1nnc2nc(C(C(=O)c3cccc([N+](=O)[O-])c3Cl)c3nc4nnc(NC(=O)Nc5ccc(Cl)cc5)n4[nH]c3=O)c(=O)[nH]n12`, the growth inhibition was -2%. The same measure, in the same setting: to `O=C(O)C1CC(c2ccccc2)=NN1c1ccccc1` (stereo unspecified) belongs -53%.

In the case of `CCCCc1ccc(-n2c(C)c(COC(=O)NC)c(COC(=O)NC)c2C)cc1`, the growth inhibition was -21%.
